Measured values: article PMC4336329 (PLoS ONE, 2015)
About 14,000 (4.5%) of roughly 310,000 compounds showed an effect of 50% or more. The effect is printed as a negative number. The sample holds strong results, similar compounds and a random draw of the others, so the mix is not that of the screen.

Target: human ether-à-go-go-related gene (hERG) potassium channel (human, UniProt Q12809)
Experiment: primary screen, population patch clamp on CHO cells stably expressing hERG; higher = less effect of the substance
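Further: peak tail current of the secondary pulse compared with the same well before compound.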

human ether-à-go-go-related gene (hERG) potassium channel, sequence (Q12809 whole entry, looked up): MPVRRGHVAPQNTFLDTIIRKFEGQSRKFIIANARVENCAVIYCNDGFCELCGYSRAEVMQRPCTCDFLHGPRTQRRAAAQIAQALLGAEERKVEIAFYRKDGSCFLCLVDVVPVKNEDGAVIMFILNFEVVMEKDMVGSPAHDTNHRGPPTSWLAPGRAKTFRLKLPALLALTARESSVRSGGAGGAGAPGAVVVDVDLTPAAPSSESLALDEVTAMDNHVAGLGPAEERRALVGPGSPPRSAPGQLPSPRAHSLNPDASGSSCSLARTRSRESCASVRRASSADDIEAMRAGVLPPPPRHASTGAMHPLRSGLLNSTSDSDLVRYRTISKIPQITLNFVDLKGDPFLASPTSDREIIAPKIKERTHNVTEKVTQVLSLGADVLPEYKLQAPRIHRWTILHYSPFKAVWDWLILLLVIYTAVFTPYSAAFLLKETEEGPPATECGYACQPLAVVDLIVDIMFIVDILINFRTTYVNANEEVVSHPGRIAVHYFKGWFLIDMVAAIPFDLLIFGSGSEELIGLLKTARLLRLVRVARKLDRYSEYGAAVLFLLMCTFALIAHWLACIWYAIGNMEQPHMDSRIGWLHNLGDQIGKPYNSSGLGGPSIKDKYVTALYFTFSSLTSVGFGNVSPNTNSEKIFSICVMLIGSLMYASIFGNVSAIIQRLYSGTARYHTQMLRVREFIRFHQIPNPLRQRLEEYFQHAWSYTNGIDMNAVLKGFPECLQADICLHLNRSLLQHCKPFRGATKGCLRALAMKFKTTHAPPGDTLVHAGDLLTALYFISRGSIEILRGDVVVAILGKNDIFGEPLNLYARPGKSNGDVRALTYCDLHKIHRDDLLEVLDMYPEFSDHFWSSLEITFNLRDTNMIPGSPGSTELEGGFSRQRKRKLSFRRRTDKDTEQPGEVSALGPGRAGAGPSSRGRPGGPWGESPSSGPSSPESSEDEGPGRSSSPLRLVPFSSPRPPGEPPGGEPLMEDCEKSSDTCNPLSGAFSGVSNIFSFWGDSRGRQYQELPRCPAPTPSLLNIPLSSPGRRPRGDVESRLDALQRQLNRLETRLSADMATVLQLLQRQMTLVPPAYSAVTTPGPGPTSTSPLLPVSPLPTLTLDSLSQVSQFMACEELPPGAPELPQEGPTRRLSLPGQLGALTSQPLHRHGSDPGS

Compound | hERG current change (%, negative = inhibition) at 10uM [%]
O=C(Nc1cccc(-c2csc(Nc3ccccc3)n2)c1)c1ccccc1 | 2.4
O=C(Cn1cnnn1)Nc1cccc(S(=O)(=O)N2CCCCC2)c1 | 18.2
Cc1n[nH]c(=S)n(NC(=O)CC(=O)Nn2c(=S)[nH]nc(C)c2=O)c1=O | 45.4
COc1ccc(-n2nc(C(=O)NCC(=O)NC(C)C)c3ccccc3c2=O)cc1Cl | 4.05
Cc1ccc(C(=O)Nc2ccc(Cl)cn2)cc1S(=O)(=O)N1CCOCC1 | -51.4
Cn1cnc(S(=O)(=O)N2CCN(c3cccc(C(F)(F)F)c3)CC2)c1 | 7.43
CCCc1cc(=O)oc2cc(OCc3cc(OC)c(OC)c(OC)c3)c(Cl)cc12 | 17.4
COC(=O)CSc1nnc(-c2ccco2)n1Cc1ccco1 | -26.8
COC(=O)[C@@H](NC(=O)NCCC1=CCCCC1)C(C)C | -3.29
O=C(COC(=O)CNC(=O)c1ccccc1F)NC12CC3CC(CC(C3)C1)C2 | 0.652
CCOc1ccc2nc(N3CCCC(C(=O)NCCCN4CCCCC4)C3)sc2c1 (stereo not drawn) | -64.8
COc1cc(C2NC(=S)NC(c3ccccc3)=C2C(C)=O)ccc1O (stereo not drawn) | 15.4
CCOC(=O)NC(C(Cl)(Cl)Cl)S(=O)(=O)c1ccccc1 (stereo not drawn) | -6.98
CCN(CC)S(=O)(=O)c1cccc(NC(=O)CCNC(=O)c2ccc([N+](=O)[O-])cc2)c1 | -62.4
Cc1ccn2c(=O)nc(SCC(=O)N3N=C(c4cccs4)CC3c3ccc(F)cc3)nc2c1 (stereo not drawn) | -65
CCc1cccc(OCC2Cn3c(nc4c3c(=O)n(C)c(=O)n4C)O2)c1 (stereo not drawn) | 3.18
CCCN(CC1CCCO1)C(=O)c1cc(COc2ccc(F)cc2F)on1 (stereo not drawn) | -15
CCOc1ccc(C(=O)NC(=S)Nc2ccccc2N2CCCCC2)cc1[N+](=O)[O-] | 11.7
O=C(CN1CCN(Cc2ccccc2Cl)CC1)N=Nc1c(O)[nH]c2ccccc12 | -61.3
CCN(CC)C(=O)c1ccc(NC(=O)Cn2nc(C)c3ccccc3c2=O)cc1 | -10.3
Cn1c(=O)cc(SCC(=O)NCC2CCCO2)c2ccc(Cl)cc21 (stereo not drawn) | -7.37
COc1ccccc1N1CCN(Cc2nnnn2CCc2ccccc2)CC1.Cl | 8.3
Cc1ccc(NC(=O)COc2coc(CN3CCN(Cc4ccccc4)CC3)cc2=O)cc1 | -73.3
Cc1ccccc1CC(=O)Nc1ccc2c(c1)CCC2 | 18.3
